The source made the active and inactive calls. The calls were made as follows: active = hit-call score of the fitted dose curve at least 0.9, where 1 is the maximum; inactive = score below 0.9.
Legend:
Details in all cases: mRNA level, 48 h; actives raise or lower the signal
[1] = read-out: Bcl-2 (BID) gene, BID (gene 637); assay: LTEA_HepaRG_BID: Life Technologies and Expression Analysis (LTEA) Assay for Bcl-2 (BID) gene using HepaRG (AID 2283476)
In short: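 Gene expression by qRT-PCR in HepaRG cells after 48 h exposure, duplicate wells, eight half-log concentrations topping at 100 uM in 0.5% DMSO. Normalized to ACTB, GAPDH, POLR2A; bidirectional fitting relative to DMSO.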

Caspase-3 (Homo sapiens) = Caspase-3 (Homo sapiens) (UniProt P42574); assay: LTEA_HepaRG_CASP3: Life Technologies and Expression Analysis (LTEA) Assay for cysteine-aspartic acid protease (CASP3) using HepaRG (AID 2283477)
Sequence of Caspase-3 (Homo sapiens) (P42574 whole entry, looked up): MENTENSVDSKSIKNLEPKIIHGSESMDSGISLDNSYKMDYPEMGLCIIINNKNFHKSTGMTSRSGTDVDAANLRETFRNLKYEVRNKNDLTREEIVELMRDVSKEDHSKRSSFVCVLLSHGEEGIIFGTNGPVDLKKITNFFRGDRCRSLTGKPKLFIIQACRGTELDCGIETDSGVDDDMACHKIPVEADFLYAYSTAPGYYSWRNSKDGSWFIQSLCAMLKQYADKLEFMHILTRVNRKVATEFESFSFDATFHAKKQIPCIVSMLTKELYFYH
In short: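 Read-out is CASP3 mRNA level by TaqMan qRT-PCR in human HepaRG cells after 48 h chemical exposure. Eight half-log concentrations topping at 100 uM were tested in 0.5% DMSO; gain or loss was fitted relative to DMSO.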

[2] = read-out: Cytochrome P450 (CYP24A1), CYP24A1 (gene 1591); assay: LTEA_HepaRG_CYP24A1: Life Technologies and Expression Analysis (LTEA) Assay for Cytochrome P450 (CYP24A1) using HepaRG (AID 2283478)
In short: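 HepaRG, 48 h chemical exposure, 8-pt half-log CRC from 100 uM, 0.5% DMSO vehicle, duplicates. Endpoint: CYP24A1 mRNA by Fluidigm TaqMan qRT-PCR, normalized ACTB/GAPDH/POLR2A; gain/loss fit vs DMSO.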

[3] = read-out: Cytochrome P450 (CYP1A2), CYP1A2 (gene 1544); assay: LTEA_HepaRG_CYP1A2: Life Technologies and Expression Analysis (LTEA) Assay for Cytochrome P450 (CYP1A2) using HepaRG (AID 2283479)
In short: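 CYP1A2 transcript induction or loss, quantified by Fluidigm qRT-PCR against three housekeeping genes, was fitted bidirectionally against 0.5% DMSO controls. Human HepaRG cells received eight half-log concentrations from 100 uM over 48 h.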

[4] = read-out: Cytochrome P450 (CYP2B6), CYP2B6 (gene 1555); assay: LTEA_HepaRG_CYP2B6: Life Technologies and Expression Analysis (LTEA) Assay for Cytochrome P450 (CYP2B6) using HepaRG (AID 2283481)
In short: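 HepaRG cells plated 48 h, switched to serum-free induction medium, then dosed 48 h (8 points, half-log from 100 uM, 0.5% DMSO). RNA isolated; CYP2B6 expression measured by qRT-PCR; gain or loss fitted relative to DMSO.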

[5] = read-out: Cytochrome P450 2C19 (Homo sapiens) (UniProt P33261); assay: LTEA_HepaRG_CYP2C19: Life Technologies and Expression Analysis (LTEA) Assay for CYP2C19 using HepaRG (AID 2283482)
In short: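 Transcript levels of CYP2C19 were quantified by qRT-PCR after HepaRG cells were treated for 48 hours with test chemicals up to 100 uM (eight half-log concentrations, 0.5% DMSO vehicle). Gain or loss of signal was fitted relative to DMSO.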

CYP2C9 (gene 1559) = assay: LTEA_HepaRG_CYP2C9: Life Technologies and Expression Analysis (LTEA) Assay for CYP2C9 using HepaRG (AID 2283484)
In short: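 Differentiated human HepaRG cells were exposed 48 h in serum-free induction medium to eight half-log concentrations up to 100 uM in 0.5% DMSO. CYP2C9 mRNA was measured by qRT-PCR, normalized to ACTB, GAPDH and POLR2A, and fitted bidirectionally against DMSO.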

CYP2E1 (gene 1571) = assay: LTEA_HepaRG_CYP2E1: Life Technologies and Expression Analysis (LTEA) Assay for CYP2E1 using HepaRG (AID 2283485)
In short: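 HepaRG cells, plated 48 h, then exposed 48 h in serum-free induction medium to eight half-log concentrations from 100 uM in 0.5% DMSO, duplicate. CYP2E1 mRNA by qRT-PCR, normalized to ACTB/GAPDH/POLR2A; bidirectional fit versus DMSO.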

CYP4A11 (gene 1579) = assay: LTEA_HepaRG_CYP4A11: Life Technologies and Expression Analysis (LTEA) Assay for CYP4A11 using HepaRG (AID 2283486)
In short: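 HepaRG, 48 h chem exposure, 8 conc (100 uM top, half-log), 0.5% DMSO vehicle; qRT-PCR readout, housekeeping-gene normalized; bidirectional curve fit vs DMSO baseline.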

[6] = read-out: Cytochrome P450 3A4 (Homo sapiens) (UniProt P08684); assay: LTEA_HepaRG_CYP3A4: Life Technologies and Expression Analysis (LTEA) Assay for CYP3A4 using HepaRG (AID 2283487)
In short: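 Differentiated HepaRG cells in serum-free induction medium exposed in duplicate for 48 h to 8 half-log concentrations up to 100 uM in 0.5% DMSO. CYP3A4 mRNA measured by qRT-PCR normalized to ACTB, GAPDH and POLR2A; bidirectional fit versus DMSO.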

[7] = read-out: DNA damage-inducible transcript 3 (DDIT3), DDIT3 (gene 1649); assay: LTEA_HepaRG_DDIT3: Life Technologies and Expression Analysis (LTEA) Assay for DNA damage-inducible transcript 3 (DDIT3) using HepaRG (AID 2283488)
In short: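 HepaRG cells, 48 h after plating, exposed 48 h in serum-free induction medium to 8 half-log concentrations up to 100 uM in 0.5% DMSO, in duplicate. DDIT3 mRNA measured by TaqMan qRT-PCR, normalized to ACTB, GAPDH and POLR2A. Fitted bidirectionally against DMSO.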

[8] = read-out: Pro-epidermal growth factor (Homo sapiens) (UniProt P01133); assay: LTEA_HepaRG_EGF: Life Technologies and Expression Analysis (LTEA) Assay for Epidermal growth factor (EGF) using HepaRG (AID 2283489)
In short: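 HepaRG, 48 h dosing, 100 uM top, half-log x8, 0.5% DMSO. Readout: TaqMan qRT-PCR (Fluidigm array), housekeeping-normalized. Gain or loss of signal fit vs DMSO.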

[9] = read-out: Early growth response protein 1 (EGR1) transcription factor, EGR1 (gene 1958); assay: LTEA_HepaRG_EGR1: Life Technologies and Expression Analysis (LTEA) Assay for Early growth response protein 1 (EGR1) transcription factor using HepaRG (AID 2283490)
In short: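 Differentiated human HepaRG cells in serum-free induction medium were exposed in duplicate for 48 h to eight concentrations (top 100 uM, half-log steps) in 0.5% DMSO. EGR1 mRNA was quantified by qRT-PCR, normalized to ACTB, GAPDH and POLR2A, and fitted bidirectionally versus DMSO.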

[10] = read-out: Ezrin (EZR), EZR (gene 7430); assay: LTEA_HepaRG_EZR: Life Technologies and Expression Analysis (LTEA) Assay for Ezrin (EZR) using HepaRG (AID 2283491)
In short: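 Differentiated human HepaRG cells, 48 h after plating, were exposed in serum-free induction medium for 48 hours to eight half-log concentrations up to 100 uM in 0.5% DMSO. EZR mRNA was measured by TaqMan qRT-PCR, normalized to ACTB, GAPDH and POLR2A, and fitted bidirectionally against DMSO.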

[11] = read-out: Cytochrome P450 3A7 (Homo sapiens) (UniProt P24462); assay: LTEA_HepaRG_CYP3A7: Life Technologies and Expression Analysis (LTEA) Assay for CYP3A7 using HepaRG (AID 2283492)
In short: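 Human HepaRG liver cells, 48 h post-plating, switched to serum-free induction medium and exposed in duplicate for 48 h. Dosing: 100 uM top, half-log dilutions, 8 points, 0.5% DMSO vehicle. Read-out: CYP3A7 mRNA, gain or loss fitted against DMSO baseline.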

[12] = read-out: Fatty Acid-Binding Protein 1 (FABP1), FABP1 (gene 2168); assay: LTEA_HepaRG_FABP1: Life Technologies and Expression Analysis (LTEA) Assay for Fatty Acid-Binding Protein 1 (FABP1) using HepaRG (AID 2283494)
In short: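 Differentiated human HepaRG cells were exposed in duplicate for 48 h in serum-free induction medium to 8-point half-log concentration series topping at 100 uM in 0.5% DMSO. FABP1 mRNA measured by TaqMan qRT-PCR, normalized to ACTB/GAPDH/POLR2A; bidirectional fit versus DMSO.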

[13] = read-out: Cytochrome P450 4A22 (Homo sapiens) (UniProt Q5TCH4); assay: LTEA_HepaRG_CYP4A22: Life Technologies and Expression Analysis (LTEA) Assay for Cytochrome P450 4A22 (CYP4A22) using HepaRG (AID 2283495)
In short: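 Readout is CYP4A22 transcript induction or loss, quantified by qRT-PCR and normalized to ACTB, GAPDH and POLR2A. Human HepaRG cells receive test chemicals for 48 h at eight half-log concentrations from 100 uM in 0.5% DMSO.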

CYP2C8 (gene 1558) = assay: LTEA_HepaRG_CYP2C8: Life Technologies and Expression Analysis (LTEA) Assay for CYP2C8 using HepaRG (AID 2283483)
In short: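 Differentiated human HepaRG cells were exposed for 48 h in serum-free induction medium to eight half-log concentrations up to 100 uM in 0.5% DMSO, in duplicate. CYP2C8 mRNA was measured by TaqMan qRT-PCR, normalized to ACTB, GAPDH and POLR2A, and fitted bidirectionally against DMSO.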

CYP3A5 (gene 1577) = assay: LTEA_HepaRG_CYP3A5: Life Technologies and Expression Analysis (LTEA) Assay for CYP3A5 using HepaRG (AID 2283493)
In short: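 HepaRG cells, plated 48 h then in serum-free induction medium, dosed in duplicate for 48 h with eight half-log concentrations up to 100 uM in 0.5% DMSO. Gene mRNA by Fluidigm TaqMan qRT-PCR, normalized to ACTB, GAPDH, POLR2A.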

Sequence of Cytochrome P450 3A7 (Homo sapiens) (P24462 whole entry, looked up): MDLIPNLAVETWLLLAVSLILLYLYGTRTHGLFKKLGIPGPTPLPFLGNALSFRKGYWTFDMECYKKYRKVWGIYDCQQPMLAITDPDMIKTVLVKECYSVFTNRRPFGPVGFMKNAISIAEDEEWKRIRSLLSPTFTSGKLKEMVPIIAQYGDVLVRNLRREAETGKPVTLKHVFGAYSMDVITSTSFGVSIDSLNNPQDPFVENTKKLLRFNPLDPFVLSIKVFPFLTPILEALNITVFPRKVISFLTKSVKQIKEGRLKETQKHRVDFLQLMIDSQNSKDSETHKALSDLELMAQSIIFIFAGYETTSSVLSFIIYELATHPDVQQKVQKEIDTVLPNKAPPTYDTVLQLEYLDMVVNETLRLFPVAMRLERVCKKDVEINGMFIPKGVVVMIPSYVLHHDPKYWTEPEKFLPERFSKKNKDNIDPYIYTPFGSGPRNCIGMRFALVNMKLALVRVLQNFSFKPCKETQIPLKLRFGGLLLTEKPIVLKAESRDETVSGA
Sequence of Cytochrome P450 2C19 (Homo sapiens) (P33261 whole entry, looked up): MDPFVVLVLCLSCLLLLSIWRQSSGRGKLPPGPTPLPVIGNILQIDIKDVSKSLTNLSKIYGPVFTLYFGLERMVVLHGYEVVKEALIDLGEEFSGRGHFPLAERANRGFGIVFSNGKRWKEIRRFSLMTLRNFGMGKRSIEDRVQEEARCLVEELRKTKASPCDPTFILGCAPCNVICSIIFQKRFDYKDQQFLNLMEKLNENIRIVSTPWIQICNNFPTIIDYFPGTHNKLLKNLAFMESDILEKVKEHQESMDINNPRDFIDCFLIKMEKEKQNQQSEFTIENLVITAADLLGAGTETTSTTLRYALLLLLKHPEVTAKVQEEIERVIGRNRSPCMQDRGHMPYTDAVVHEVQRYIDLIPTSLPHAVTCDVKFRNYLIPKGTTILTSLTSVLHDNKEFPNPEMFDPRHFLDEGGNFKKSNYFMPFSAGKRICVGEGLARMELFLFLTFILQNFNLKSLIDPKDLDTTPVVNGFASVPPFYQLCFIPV
Sequence of Cytochrome P450 3A4 (Homo sapiens) (P08684 whole entry, looked up): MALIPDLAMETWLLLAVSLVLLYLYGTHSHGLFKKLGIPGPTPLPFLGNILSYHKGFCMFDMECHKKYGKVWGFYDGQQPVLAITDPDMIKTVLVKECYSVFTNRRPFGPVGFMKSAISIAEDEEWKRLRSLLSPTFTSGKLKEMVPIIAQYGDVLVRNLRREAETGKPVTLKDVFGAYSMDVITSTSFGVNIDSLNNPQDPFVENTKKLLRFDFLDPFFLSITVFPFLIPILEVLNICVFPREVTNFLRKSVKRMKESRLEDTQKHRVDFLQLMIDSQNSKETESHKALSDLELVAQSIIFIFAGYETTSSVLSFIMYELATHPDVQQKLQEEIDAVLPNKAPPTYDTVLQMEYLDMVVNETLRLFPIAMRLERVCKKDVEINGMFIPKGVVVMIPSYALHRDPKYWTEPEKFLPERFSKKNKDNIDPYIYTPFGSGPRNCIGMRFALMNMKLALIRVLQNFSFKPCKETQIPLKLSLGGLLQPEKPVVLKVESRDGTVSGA

SMILES: CSc1nc(NC(C)C)nc(NC(C)C)n1
- outcome [1]: inactive
- outcome (Caspase-3 (Homo sapiens)): inactive
- outcome [2]: inactive
- outcome [3]: inactive
- AC50 [4]: 1.31 µM (active)
- AC50 [5]: 1.96 µM (active)
- AC50 (CYP2C9 (gene 1559)): 85.9 µM (active)
- AC50 (CYP2E1 (gene 1571)): 39.1 µM (active)
- AC50 (CYP4A11 (gene 1579)): 31 µM (active)
- AC50 [6]: 1.46 µM (active)
- outcome [7]: inactive
- outcome [8]: inactive
- outcome [9]: inactive
- outcome [10]: inactive
- AC50 [11]: 1.17 µM (active)
- AC50 [12]: 44.1 µM (active)
- AC50 [13]: 24.3 µM (active)

SMILES: CCCOCC(=Nc1ccc(Cl)cc1C(F)(F)F)n1ccnc1
- outcome [1]: inactive
- outcome (Caspase-3 (Homo sapiens)): inactive
- outcome [2]: inactive
- outcome [3]: inactive
- AC50 [4]: 30.4 µM (active)
- AC50 [5]: 32.5 µM (active)
- AC50 (CYP2C8 (gene 1558)): 25.7 µM (active)
- AC50 (CYP2E1 (gene 1571)): 13.2 µM (active)
- AC50 (CYP4A11 (gene 1579)): 23 µM (active)
- AC50 [6]: 73.5 µM (active)
- outcome [8]: inactive
- outcome [9]: inactive
- outcome [10]: inactive
- AC50 [11]: 23 µM (active)
- AC50 (CYP3A5 (gene 1577)): 71 µM (active)
- AC50 [12]: 14.6 µM (active)

SMILES: CCOC(=O)CC(SP(=O)(OC)OC)C(=O)OCC (stereo not given)
- outcome [1]: inactive
- outcome (Caspase-3 (Homo sapiens)): inactive
- outcome [2]: inactive
- outcome [3]: inactive
- AC50 [4]: 50 µM (active)
- outcome [5]: inactive
- outcome (CYP2C9 (gene 1559)): inactive
- AC50 (CYP2E1 (gene 1571)): 25.1 µM (active)
- outcome (CYP4A11 (gene 1579)): inactive
- outcome [6]: inactive
- outcome [7]: inactive
- outcome [8]: inactive
- outcome [9]: inactive
- outcome [10]: inactive
- outcome [11]: inactive
- outcome [12]: inactive

SMILES: CC(Oc1cccc(Cl)c1)C(=O)O (stereo not given)
- outcome [1]: inactive
- outcome (Caspase-3 (Homo sapiens)): inactive
- outcome [2]: inactive
- outcome [3]: inactive
- AC50 [4]: 2.24 µM (active)
- AC50 [5]: 7.31 µM (active)
- AC50 (CYP2E1 (gene 1571)): 4.01 µM (active)
- outcome (CYP4A11 (gene 1579)): inactive
- AC50 [6]: 10 µM (active)
- outcome [8]: inactive
- outcome [9]: inactive
- outcome [10]: inactive
- AC50 [11]: 14.2 µM (active)
- outcome (CYP3A5 (gene 1577)): inactive
- outcome [12]: inactive

SMILES: CC(C)=CC1C(C(=O)OCN2C(=O)C3=C(CCCC3)C2=O)C1(C)C (stereo not given)
- outcome [1]: inactive
- outcome (Caspase-3 (Homo sapiens)): inactive
- outcome [2]: inactive
- AC50 [3]: 31.5 µM (active)
- AC50 [4]: 50 µM (active)
- outcome (CYP2E1 (gene 1571)): inactive
- outcome (CYP4A11 (gene 1579)): inactive
- outcome [6]: inactive
- outcome [8]: inactive
- outcome [9]: inactive
- outcome [10]: inactive
- outcome [11]: inactive
- outcome (CYP3A5 (gene 1577)): inactive
- outcome [12]: inactive
- outcome [13]: inactive

SMILES: CCc1cccc(CC)c1N(COC)C(=O)CCl
- outcome [1]: inactive
- outcome (Caspase-3 (Homo sapiens)): inactive
- outcome [2]: inactive
- outcome [3]: inactive
- AC50 [4]: 50 µM (active)
- outcome [5]: inactive
- outcome (CYP2C8 (gene 1558)): inactive
- outcome (CYP2E1 (gene 1571)): inactive
- outcome (CYP4A11 (gene 1579)): inactive
- outcome [6]: inactive
- outcome [7]: inactive
- outcome [8]: inactive
- outcome [9]: inactive
- outcome [10]: inactive
- outcome [11]: inactive
- outcome [12]: inactive

SMILES: C[N+]1(C)CCCCC1
- outcome [1]: inactive
- outcome (Caspase-3 (Homo sapiens)): inactive
- outcome [2]: inactive
- outcome [3]: inactive
- outcome [4]: inactive
- outcome [5]: inactive
- outcome (CYP2E1 (gene 1571)): inactive
- outcome (CYP4A11 (gene 1579)): inactive
- outcome [6]: inactive
- outcome [8]: inactive
- outcome [9]: inactive
- outcome [10]: inactive
- outcome [11]: inactive
- outcome [12]: inactive
- outcome [13]: inactive

From PubChem BioAssay (EPA / NIEHS)
